According to ChEMBL document CHEMBL1201862, “PubChem BioAssay data set” (2004):
Screen size: about 57,000 […]; about 2,300 (4%) were called active. Rule as the data show it: active = GI50 up to about 1.1 µM and inactive = higher. Not all results are given here. Potency and affinity values are given separately.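 Growth conditions: 96-well plates. Treatment: test compound, 48 hours, 5 concentrations. Analysis: linear interpolation between bracketing concentrations; unreached endpoints set to highest concentration. Here, GI50 denotes the concentration required for 50% inhibition of growth.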

System: SK-MEL-28
Test: NCI tumour cell line growth inhibition, 48 h

| Substance | GI50 [µM] |
| --- | --- |
| [Bis(aminomethyl)diethylsilane]tetrachloroplatinum(IV), CHEMBL2146203 | 1.72 |
| CISPLATIN, CHEMBL11359 | 4.43 |
| [Bis(aminomethyl)tetramethylenesilane]dichloropaltinum(II), CHEMBL2146205 | 20.3 |
| [Bis(aminomethyl)pentamethylenesilane]dichloropaltinum(II), CHEMBL2146202 | 3.85 |
| [Bis(aminomethyl)ethylmethylsilane]tetrachloroplatinum(IV), CHEMBL2146192 | 2.76 |
| [Bis(aminomethyl)pentamethylenesilane]tetrachloropaltinum(IV), CHEMBL2146204 | 1.23 |
| cis-Bis[[(trimethylsilyl)methyl]amino]tetrachloroplatinum(IV), CHEMBL2146191 | 2.86 |
| [Bis(aminomethyl)dimethylsilane]tetrachloroplatinum(IV), CHEMBL2146190 | 10.2 |
| [Bis(aminomethyl)tetramethylenesilane]tetrachloropaltinum(IV), CHEMBL2146189 | 2.85 |
| mu-(1,7-nanodiamine-N,N')bis-(cis-aminedichloroplatimum (II)), CHEMBL2146215 | 10.2 |
| [Bis(aminomethyl)dimethylsilane]dichloroplatinum (II), CHEMBL2146201 | 21.6 |
